# Laboratory results as given in PubChem BioAssay (Tox21).
# The source made the active and inactive calls. Where a call stands in place of a potency, no number is given. Calls follow the shape of the full dose curve.
# Molecular target: Acetylcholinesterase (Homo sapiens) (UniProt P22303)
# Test: Acetylcholinesterase (AChE) small molecule antagonists: enzyme-based qHTS assay (AID 1347397); also: nearly all actives have a fitted effect of over 55% in size
# Details: Potency: AChE enzyme activity inhibition; series mostly up to 115 µM
# Description: National Center for Advancing Translational Sciences [NCATS]
# Division of Preclinical Innovation [DPI]
# U.S. Environmental Protection Agency [EPA]
# National Institutes of Environmental Health Sciences [NIEHS]
# National Toxicology Program [NTP]
# U.S. Food and Drug Administration [FDA]
# Acetylcholinesterase (AChE) is the primary cholinesterase in the body that hydrolyzes a key neurotransmitter, acetylcholine. Inhibition of AChE activity can lead to neurotoxicity. The known inhibitors include organophosphorous pesticides (OP), chemical warfare agents, drugs, and various phytochemicals.
# An enzyme-based assay with the recombinant human AChE and Amplite Colormetric acetylcholinesterase assay kit (AAT Bioquest, Sunnyvale, CA) was used to evaluate the chemicals in the Tox21 10K library that inhibit AChE activity. The assay uses 5, 5-dithiobis-(2-nitrobenzoic acid) (DTNB) to quantify the thiocholine produced from the hydrolysis of acetylthiocholine by AChE.
# Tox21 Assay Protocol Summary:
# For the enzyme-based AChE assay, recombinant human AChE (50 mU/mL) in 4 uL/well was dispensed into black, clear-bottom 1536-well plates using a Multidrop Combi dispenser (Thermo Scientific, MA). Then, 23 nL of compound or DMSO (vehicle control) was transferred into the assay plates by a Pintool Station (Wako Automation, CA). The plates were incubated for 30 min at room temperature, followed by the addition of 4 uL of colorimetric detection cocktail solution (DTNB, acetylthiocholine) into each well using a Flying Reagent Dispenser (Beckman Coulter, CA) and then 10 min incubation at room temperature.
# Acetylcholinesterase (Homo sapiens), sequence (P22303 whole entry, looked up): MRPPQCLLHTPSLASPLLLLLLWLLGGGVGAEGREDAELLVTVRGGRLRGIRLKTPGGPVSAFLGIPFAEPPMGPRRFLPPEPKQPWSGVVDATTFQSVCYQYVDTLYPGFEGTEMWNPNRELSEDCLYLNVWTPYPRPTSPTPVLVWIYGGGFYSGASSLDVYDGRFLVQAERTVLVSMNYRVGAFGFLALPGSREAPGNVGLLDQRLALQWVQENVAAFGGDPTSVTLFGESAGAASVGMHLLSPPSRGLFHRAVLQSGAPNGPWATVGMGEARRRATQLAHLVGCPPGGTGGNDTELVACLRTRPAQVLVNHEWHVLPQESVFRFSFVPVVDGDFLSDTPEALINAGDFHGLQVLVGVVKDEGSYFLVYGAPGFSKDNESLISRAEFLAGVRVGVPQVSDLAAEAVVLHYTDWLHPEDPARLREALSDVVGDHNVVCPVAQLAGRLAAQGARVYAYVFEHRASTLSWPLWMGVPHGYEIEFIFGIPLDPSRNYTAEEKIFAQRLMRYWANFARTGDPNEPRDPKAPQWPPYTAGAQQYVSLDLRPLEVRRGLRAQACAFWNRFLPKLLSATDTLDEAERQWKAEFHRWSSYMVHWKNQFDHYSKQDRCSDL
row,SMILES,Potency
1,CC(C)OC(=O)Nc1ccccc1,inactive
2,CCCCOC(=O)c1ccccc1C(=O)OCCCC,inactive
3,O=S(=O)(c1ccc(O)cc1)c1ccc(O)cc1,inactive
4,O=NN1CCCCCCC1,inactive
5,c1ccc2c(c1)Oc1ccccc1O2,inactive
6,C#CCN(C)[C@H](C)Cc1ccccc1,inactive
7,CC(Br)C(=O)O (stereo not given),inactive
8,CN(N=O)c1ccccc1,inactive
9,COC(=O)c1ccccc1C(=O)OC,inactive
10,CCCN(CCC)c1c([N+](=O)[O-])cc(C(F)(F)F)cc1[N+](=O)[O-],inactive
11,O=c1[nH]c(=O)[nH]c(=O)[nH]1,inactive
12,OCCN(CCO)CCO,inactive
13,ClCc1cccnc1,inactive
14,COC(=O)NC(=S)Nc1ccccc1NC(=S)NC(=O)OC,inactive
15,Clc1ccccc1Cl,inactive
16,Nc1ccc(Cc2ccc(N)cc2)cc1,inactive
17,Cc1cc(-c2cc(C)c(N)c(C)c2)cc(C)c1N,inactive
18,Oc1ccccc1Cl,inactive
19,CCOC(=O)c1ccccc1C(=O)OCC,inactive
20,O=[N+]([O-])c1ccc([As](=O)(O)O)cc1,inactive

row,SMILES,Potency
1,C=CCO,inactive
2,c1cc2c3c(cccc3c1)CC2,inactive
3,O=[N+]([O-])c1ccc(Oc2ccc(Cl)cc2Cl)cc1,inactive
4,CN(C)CCO,inactive
5,NCCc1ccc(O)cc1,inactive
6,c1ccc2c(c1)oc1ccccc12,inactive
7,BrCCBr,inactive
8,[O-][Cl+2]([O-])O,inactive
9,C1CC2OC2CC1C1CO1 (stereo not given),inactive
10,[N-]=[N+]=[N-],inactive
11,CC(C)N1C(=O)c2ccccc2NS1(=O)=O,inactive
12,CCCCCCCCCCCC#N,inactive
13,CC(C)C#N,inactive
14,CCc1cccc(C)c1N(C(=O)CCl)C(C)COC (stereo not given),inactive
15,CON(C)C(=O)Nc1ccc(Cl)c(Cl)c1,inactive
16,CC(C)(Cl)Cl,inactive
17,CC1OC(C)OC(C)O1 (stereo not given),inactive
18,CCCC1COC(Cn2cncn2)(c2ccc(Cl)cc2Cl)O1 (stereo not given),inactive
19,CC(C)=C[C@@H]1[C@@H](C(=O)OCc2coc(Cc3ccccc3)c2)C1(C)C,inactive
20,Nc1c(Cl)c(Cl)nc(C(=O)O)c1Cl,inactive
